Shn3 inh set2: reduction of Shn3 3'UTR firefly luciferase signal, primary screen, Schnurri-3 inhibitor project, cell-based, Clone20 osteoblasts, set 2. Clone20 osteoblast Shn3 3'UTR firefly luciferase, 24 h. inhibition, % at 12.5 µM. hit rate 0.52% among 360,000;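 active = mean inhibition of at least 75% with every replicate also reaching 75%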;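 note: 0% = median of neutral control wells and 100% = pilot-screen positive control compound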
KKLEB cytotox: cytotoxicity in KKLEB CF airway cells, primary screen, cytotoxicity control for CF NF-kB inhibitor project, cell-based, uHTS, fluorescence assay plates | activity change (cytotoxicity), % at 5 µM | KKLEB CF airway cells viability, ATPlite luminescence, overnight; hits give low values; cells stimulated with P. aeruginosa culture filtrate | hit rate 0.36% among 360,000;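 active = corrected activity change at or below -50% at 5 µM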
CF NFkB block: inhibitors of PAF-induced NF-kB signaling, primary screen, cell-based, GFP fluorescence, uHTS; hit rate 0.86% among 360,000; KKLEB NF-kB-GFP reporter, GFP fluorescence overnight; inhibition, % at 5 µM; AID 588850, 2011;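 active = at least 50% inhibition at 5 µM, scaled per plate between neutral and stimulator controls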;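 note: PAF is a Pseudomonas aeruginosa culture filtrate used as stimulus; plate controls were PAF-stimulated DMSO wells for no effect and unstimulated DMSO wells for full effect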
Peg3 promoter: Peg3 promoter-driven luciferase inhibitors, primary screen, cell-based, HeLa, luciferase luminescence; HeLa PEG-Prom luciferase reporter, overnight; inhibition, % at 20 µM; hit rate 1.7% among 360,000;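 active = inhibition of at least 50% at 20 µM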
HIF-2a inh: HIF-2a reporter inhibitors, primary screen, luminescence, 786-0 RCC cells | 786-0 RCC cells HIF-2a reporter, luciferase luminescence, overnight | inhibition, % at 18.8 µM | hit rate 0.72% among 360,000;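 active = inhibition of the luminescence signal of 40% or more relative to plate controls, in a single-dose primary screen at 18.75 µM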
MITF TRPM1 inh: inhibitors of MITF-dependent TRPM1 promoter reporter, primary screen, cell-based, SK-MEL-5, single point, luciferase; SK-MEL-5 TRPM1 promoter luciferase, 24 h; inhibition, % at 12.5 µM; hit rate 0.83% among 330,000;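 active = mean inhibition across replicates of 60% or more, whatever share of single replicates reaches that level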
An asterisk follows results filed as active; nt = no result shown. An excerpt weighted towards active compounds, which were near 2.7% of everything screened.

SMILES | Shn3 inh set2 | KKLEB cytotox | CF NFkB block | Peg3 promoter | HIF-2a inh | MITF TRPM1 inh
O=C1/C(=C/c2ccc(C(=O)O)cc2)CCC/C1=C\c1ccc(C(=O)O)cc1 | -15.2 | 5.6 | 2.8 | 4.2 | 6.4 | -9.0
COc1ccc(C(C(=O)NC2CCCCC2)N(Cc2ccco2)C(=O)c2snc(C(N)=O)c2N)cc1 (configuration not stated) | 8.4 | -14.1 | 8.5 | 57.9* | 12.1 | 12.7
CCOC(=O)C1(C)CCCN(C(=O)c2ccc(F)cc2Cl)C1 (configuration not stated) | -7.2 | -17.5 | 17.3 | 5.8 | 8.2 | nt
CC(C)C1C(=O)N(Cc2cn(CCC3OCCCO3)nn2)CCS(=O)(=O)N1Cc1ccc(-c2ccc(Cl)cc2)cc1 (configuration not stated) | 1.3 | -4.8 | -18.7 | -7.4 | -0.9 | nt
O=C(CCl)c1ccc(Cc2ncc(C(F)(F)F)cc2Cl)s1 | 24.5 | -15.1 | 0.7 | 60.9* | 12.1 | 22.2
CCN(CC)C(=O)c1ccc(/C=C/c2c[nH]c3ccccc23)[n+](C)c1 | -25.3 | 3.2 | -26.5 | 2.5 | 15.5 | 9.9
Cc1cccc(N(Cc2ccccc2)C(=O)CCl)c1 | 25.0 | -106.6* | 95.8* | 59.3* | 31.4 | 39.9
Cc1ccc(S(=O)(=O)c2c(C)nn(C(C)(C)C)c2OC(=O)c2ccc(Br)o2)cc1 | 73.6 | 1.7 | 12.9 | 70.0* | -3.7 | -7.4
CN(C)CCCN(C(=O)COc1ccccc1)c1nc2ccc(Cl)cc2s1 | 1.6 | -2.4 | 1.8 | -65.7 | -80.0 | 1.4
CN(CCCC(=O)Nc1ccc(Br)cc1F)S(=O)(=O)c1ccccc1 | -9.2 | -1.3 | -2.0 | 7.1 | 8.6 | -5.9
Cc1ccc(NC(=O)C/C(N)=N/OC(=O)Nc2cccc(Cl)c2)cc1 | 1.7 | 7.8 | -2.3 | -11.2 | -56.9 | -17.0
CCCOc1ccc(/C(CC)=N/NC(=O)C2(C)CC2(Br)Br)cc1 (configuration not stated) | -26.4 | -51.6* | 34.2 | 8.9 | 1.6 | -10.7
NC[C@H](Cc1ccccc1)NCCCCC1CCCCC1 | 1.2 | 2.9 | 2.1 | -11.4 | 9.1 | -4.8
O=C(CCl)N(C/C=C/c1ccccc1)c1ccc2c(c1)OCCO2 | -8.8 | -99.7* | 91.9* | -58.9 | -56.3 | 3.9
NC(=O)C1CCN(C(=O)/C=C/c2ccccc2[N+](=O)[O-])CC1 | -5.8 | -1.7 | 8.0 | -6.3 | 7.1 | -4.7
Nc1ccc(Cn2ccc3c4c(N)nc(N)nc4ccc32)cc1 | 74.7 | 18.3 | -48.5 | 102.4* | 35.9 | 84.9*
COC(=O)c1cc(=O)n(-c2ccccc2)c(=Nc2ccccc2)s1 | -3.9 | 2.8 | 20.7 | 32.6 | 29.9 | -5.8
Cc1ccc(CNCCCSc2ncccn2)cc1 | 8.4 | 0.3 | -18.7 | -4.5 | 1.4 | -14.1
CCN1C(=O)/C(=C/N(C(C)=O)c2ccccc2)N(c2ccccc2)C1=S | -20.7 | -6.5 | 20.1 | 23.6 | 86.4* | 5.5
CCCOc1ccc2oc(=O)c3c(c2c1)CCCN3C(=O)CN1CCCC(C(=O)OCC)C1 (configuration not stated) | 1.8 | -1.0 | -1.4 | 22.1 | 9.3 | 2.4
O=C(C(=O)N1CCCC1)c1c(-c2ccccc2)[nH]c2ccccc12 | -7.6 | 4.5 | 5.3 | 21.5 | 8.7 | nt
CCCNC(=O)c1cc(C2CCCN(S(=O)(=O)c3cccc4cccnc34)C2)on1 (configuration not stated) | 59.0 | 9.6 | -16.9 | 14.6 | -4.7 | nt
CC(=O)Nc1ccc(/C=C/C(=O)c2ccc3c(c2)OCCO3)cc1 | -22.8 | -13.0 | -5.9 | -164.8 | -26.0 | -0.6
